Laboratory results reported in PubChem BioAssay (NCI).
“And” between values parts separate entries of the source, which are not always exact repeats. Equal entries are not always repeated. About 83,000 compounds went through this panel and 20% of them were active in at least one assay; those are over-represented in the sample as a whole.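 For each line, cells grew in 96-well plates with the test compound present at a single concentration for 48 hours.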 The source made the active and inactive calls. The calls were made as follows: active = growth percent below 10; inactive = the rest.

Each compound was assayed on UACC-62 melanoma (assay: NCI-60 one-dose screen, 48 h (100 = growth as untreated, 0 = no growth, -100 = all killed)). Conditions: 10 µM unless noted.

Q: CC1OC(OC2C(O[C@H]3CC[C@@]4(C)C(=CC[C@H]5[C@@H]6C[C@@H]7O[C@]8(CC[C@H](C)CN8)[C@@H](C)[C@@H]7[C@@]6(C)CC[C@@H]54)C3)OC(CO)C(O)C2OC2OC(CO)C(O)C(O)C2O)C(O)C(O)C1O (some centres undefined) was tested. Which growth did it give?
A: Its growth is 96.6% [100 µM] (inactive) and -100% [100 µM] (active).

Q: With CCOc1cc2c(cc1O)C(=O)C[C@@H]1[C@@H]2CC[C@]2(C)[C@@H](O)CC[C@@H]12 as the compound, how does the growth read?
A: The growth was 13.5% [100 µM] (inactive) and 0.709% [100 µM] (active).

Q: With CC(C)=CCC/C(C)=C/CC/C(C)=C/CC/C(C)=C/C=C/C=C(\C)CC/C=C(\C)CC/C=C(\C)CCC=C(C)C as the compound, how does the growth read?
A: The growth was 75.8% [100 µM] (inactive) and 45% [100 µM] (inactive).

Q: With N#CC1C(=O)N(c2ccccc2)NC12OC(=O)c1ccncc12 (centres undefined) as the compound, how does the growth read?
A: The growth was 69.2% [20 µM] (inactive) and 17.2% [20 µM] (inactive).

Q: How did the growth turn out when O=C1N(c2ccccc2)N=C2c3ccncc3C3=NN(c4ccccc4)C(=O)C123 (centres undefined) was run?
A: The growth was 59.9% [100 µM] (inactive) and 10.7% [100 µM] (inactive).

Q: CC(=O)Nc1c(C)cc2c(nc3n2CCC3OC(C)=O)c1[N+](=O)[O-] (centres undefined) was tested. Which growth did it give?
A: The growth was 134% [100 µM] (inactive) and 108% [100 µM] (inactive).

Q: Which growth does the source give for CN(C)CCNc1ccc(NCC[N+](C)(C)Cc2ccc([N+](=O)[O-])cc2)c2c1C(=O)c1c(O)ccc(O)c1C2=O here?
A: The growth was 24.1% [100 µM] (inactive) and 0.198% [100 µM] (active).

Q: With CC(O)c1cc2c(s1)C(=O)c1c(C(C)O)csc1C2=O (centres undefined) as the compound, how does the growth read?
A: The growth was -61.9% [100 µM] (active) and -94.6% [100 µM] (active).

Q: With C=C1C(=O)OC2C1CC(O)/C(C)=C\CCC1(C)OC21 (centres undefined) as the compound, how does the growth read?
A: Its growth is 68.9% [100 µM] (inactive) and -86% [100 µM] (active).

Q: How did the growth turn out when CC(=O)OC(=C(C#N)C#N)c1nccnc1C(C)=O was run?
A: The growth was 96.4% [20 µM] (inactive) and -99.5% [20 µM] (active).

Q: For CC(=O)O[C@@H]1C[C@@]2(C)[C@@H]3CC=C4[C@@H](C[C@H](O)C(=O)C4(C)C)[C@]3(C)C(=O)C[C@]2(C)[C@H]1[C@@](C)(O)C(=O)/C=C/C(C)(C)OC(C)=O, which growth is on record?
A: The growth was -64.4% [100 µM] (active) and -99.7% [100 µM] (active).

Q: Which growth does the source give for CC1(C)CCCC(C)(C2CCC3(C)C2C(O)CC2C4(C)CCC(O)C(C)(C)C4C(O)CC23C)O1 (centres undefined) here?
A: Its growth is -76.6% [100 µM] (active) and -83.9% [100 µM] (active).

Q: CC#CC#C/C=C1\C=CC2(OC=CC2OC(C)=O)O1 (centres undefined) was tested. Which growth did it give?
A: Its growth is -87% [100 µM] (active) and -100% [100 µM] (active).

Q: For N#Cc1cnn2c1n[n+]([O-])c1ccc(Cl)cc12, which growth is on record?
A: Its growth is -91.7% [100 µM] (active) and -100% [100 µM] (active).

Q: For COc1c2c(c(OC)c3c1c(=O)c1ccccc1n3C)OCO2, which growth is on record?
A: Its growth is -0.25% [100 µM] (active).

Q: How did the growth turn out when CC(=O)c1cc2c(s1)C(=O)c1ccsc1C2=O was run?
A: Its growth is -54.1% [100 µM] (active) and -98.1% [100 µM] (active).

Q: For N#C/C(=C\c1ccccc1)C(=O)Nc1nnc(-c2ccccc2)o1, which growth is on record?
A: Its growth is 36.9% [100 µM] (inactive) and -78.4% [100 µM] (active).

Q: For CCOC(=O)C1(C#N)C(=O)c2cc[n+](CC[n+]3ccc4c(c3)C(=O)C(C#N)(C(=O)OCC)C4=O)cc2C1=O (centres undefined), which growth is on record?
A: The growth was 66.6% [100 µM] (inactive) and 29.5% [100 µM] (inactive).

Q: For C=C1C(=O)OC2/C=C(/C)C3(O)OC(C)(CC(OC(=O)C(C)C)C12)CC3OC(C)=O (centres undefined), which growth is on record?
A: The growth was -93% [100 µM] (active).

Q: Which growth does the source give for CCOC(=O)CCCOc1cc(-c2ccccc2F)nc2cc3c(cc12)OCO3 here?
A: Its growth is 31.5% [100 µM] (inactive) and -31.4% [100 µM] (active).

Q: How did the growth turn out when O=C(CCc1ccccc1)On1c(-c2ccccc2)nc2ccccc2c1=S was run?
A: Its growth is -68.8% [100 µM] (active) and -83.7% [100 µM] (active).

Q: Which growth does the source give for CCCCCCCCCc1cc(=O)c2c(O)cc(O)cc2o1 here?
A: Its growth is -88.9% [100 µM] (active) and -100% [100 µM] (active).

Q: For N#CC12COC3(CCCCC3C1(C#N)C#N)OC2=N (centres undefined), which growth is on record?
A: Its growth is -38.9% [100 µM] (active).

Q: With CC(=O)NC(CS/N=N/c1nc[nH]c1C(N)=O)C(=O)O (centres undefined) as the compound, how does the growth read?
A: Its growth is -5.07% [100 µM] (active) and 0.469% [100 µM] (active).
